Data from the antibiotic and cytotoxicity screens of Wong et al. (2023).
Among all 39,000 compounds or so, about 3,300 (8.5%) were called active. The entries come from a sample that favours actives as a whole.

test system: HepG2; assay: cytotoxicity call (relative viability < 0.9); conditions: 10 µM

SMILES | cytotoxicity call
Cc1noc(C)c1NC(=O)Nc1ccc2c(c1)C(=O)N([C@H](C)CO)C[C@H](C)[C@H](CN(C)Cc1ccc(Cl)c(Cl)c1)OCCCC[C@H](C)O2 | inactive
C[C@H](CO)N1C[C@H](C)[C@@H](CN(C)Cc2ccc(C(=O)Nc3ccccc3N)cc2)Oc2c(NC(=O)Nc3ccc4c(c3)OCO4)cccc2C1=O | inactive
C[C@@H]1CN([C@H](C)CO)S(=O)(=O)c2ccc(Br)cc2O[C@H]1CN(C)C(=O)c1cnccn1 | inactive
C[C@@H]1CN([C@@H](C)CO)C(=O)Cc2cc(NC(=O)Nc3ccc(C(F)(F)F)cc3)ccc2O[C@H]1CN(C)Cc1ccncc1 | inactive
C[C@H]1CN([C@@H](C)CO)C(=O)c2cccc(NC(=O)Nc3cccc4ccccc34)c2O[C@@H]1CN(C)S(=O)(=O)c1cccs1 | inactive
C[C@H]1CCCCO[C@@H](CN(C)C(=O)Nc2ccc3c(c2)OCO3)[C@@H](C)CN([C@@H](C)CO)C(=O)c2cc(NS(=O)(=O)c3ccc(F)cc3)ccc2O1 | inactive
COc1ccc(NC(=O)Nc2ccc3c(c2)C(=O)N([C@@H](C)CO)C[C@@H](C)[C@@H](CN(C)Cc2ccc4c(c2)OCO4)OCCCC[C@@H](C)O3)cc1 | inactive
C[C@H](CO)N1C[C@H](C)[C@H](CN(C)Cc2ccc(C(F)(F)F)cc2)OCCCC[C@H](C)Oc2ccc(NS(=O)(=O)c3ccc(Cl)cc3)cc2C1=O | active
C[C@H]1CN(C(=O)CSc2nnc3c4ccccc4n(Cc4cccc(Cl)c4)c3n2)CCN1C(=O)c1ccccc1F | inactive
COc1cccc([C@@H](N)c2ccccc2)c1 | inactive
C[C@H](CO)N1C[C@H](C)[C@H](CN(C)Cc2ccc(Oc3ccccc3)cc2)Oc2ccc(NC(=O)Nc3cccc4ccccc34)cc2CC1=O | inactive
Cc1ccc2nc(CN)[nH]c2c1 | inactive
Cc1ccc(S(=O)(=O)N(C)C[C@H]2Oc3ccc(NC(=O)C4CC4)cc3C(=O)N([C@@H](C)CO)C[C@H]2C)cc1 | inactive
COc1ccc(NC(=O)Nc2ccc3c(c2)C(=O)N([C@H](C)CO)C[C@H](C)[C@@H](CN(C)S(=O)(=O)c2ccc(C)cc2)OCCCC[C@H](C)O3)cc1 | inactive
C[C@H]1CN([C@@H](C)CO)C(=O)Cc2cc(NC(=O)Nc3cccc4c3CCCC4)ccc2O[C@H]1CN(C)S(=O)(=O)c1ccc(Oc2ccccc2)cc1 | active
COc1ccc(CN2C[C@H](C)[C@@H](OC)CN(C)C(=O)c3cc(NC(=O)c4nc5ccccc5s4)ccc3OC[C@@H]2C)cc1 | inactive
C[C@H]1CN([C@@H](C)CO)C(=O)Cc2cc(NC(=O)Nc3ccc(F)cc3)ccc2O[C@H]1CN(C)CC1CCCCC1 | active
NCCc1cc2nc(-c3ccncc3)ccn2n1 | inactive
C[C@@H]1CCCCO[C@H](CN(C)S(=O)(=O)c2ccc(F)cc2)[C@@H](C)CN([C@@H](C)CO)C(=O)c2cc(NC(=O)Nc3cccc4ccccc34)ccc2O1 | inactive
C[C@@H]1CN([C@@H](C)CO)C(=O)c2cc(NC(=O)Nc3ccc(C(F)(F)F)cc3)ccc2O[C@@H](C)CCCCO[C@@H]1CN(C)Cc1ccc(C(F)(F)F)cc1 | inactive
CC(C)NC(=O)N(C)C[C@H]1Oc2ccc(NS(=O)(=O)c3ccc(Cl)cc3)cc2C(=O)N([C@H](C)CO)C[C@@H]1C | inactive

SMILES | cytotoxicity call
CCS(=O)(=O)Nc1ccc2c(c1)C(=O)N(C)[C@@H]1CC[C@H](CC(=O)NCc3ccccc3F)O[C@H]1CO2 | inactive
COc1ccccc1N1CCN(CC(O)COc2cccc3ccccc23)CC1 (stereo not given) | active
Cc1noc(C)c1S(=O)(=O)N(C)C[C@H]1OCCCC[C@H](C)Oc2ccc(NC(=O)Nc3cccc4ccccc34)cc2C(=O)N([C@H](C)CO)C[C@H]1C | inactive
CC(C)NC(=O)Nc1ccc2c(c1)C(=O)N([C@H](C)CO)C[C@H](C)[C@H](CN(C)Cc1ccc(C(F)(F)F)cc1)OCCCC[C@@H](C)O2 | inactive
COc1ccc(CN(C)C[C@H]2OCCCC[C@H](C)Oc3ccc(NS(=O)(=O)c4ccc(F)cc4)cc3C(=O)N([C@@H](C)CO)C[C@H]2C)cc1 | active
Cc1cc(-c2ccc(NN=C3C=Cc4c(S(=O)(=O)O)cc(S(=O)(=O)O)c(N)c4C3=O)c(C)c2)ccc1NN=C1C=Cc2c(S(=O)(=O)O)cc(S(=O)(=O)O)c(N)c2C1=O | active
COc1ccccc1C(=O)Nc1ccc2c(c1)C(=O)N(C)[C@@H]1CC[C@H](CC(=O)NCc3ccc(Cl)c(Cl)c3)O[C@H]1CO2 | inactive
COc1ccc(NC(=O)N(C)C[C@H]2Oc3c(NC(=O)c4ccc(-c5nccs5)cc4)cccc3C(=O)N([C@@H](C)CO)C[C@@H]2C)cc1 | inactive
COc1ccc([Si](C)(C)[C@@H]2[C@@H](CCO)O[C@]3(C(=O)N(Cc4cccc(N5CCCCC5=O)c4)c4ccccc43)[C@H]2C)cc1 | inactive
C[C@H]1CCCCO[C@@H](CN(C)CC2CCCCC2)[C@@H](C)CN([C@@H](C)CO)C(=O)c2cc(NC(=O)Nc3cccc4ccccc34)ccc2O1 | active
C[C@@H]1CN([C@H](C)CO)C(=O)Cc2cc(NC(=O)Nc3cccc4ccccc34)ccc2O[C@H]1CN(C)Cc1ccc(Oc2ccccc2)cc1 | inactive
C[C@@H]1CN([C@H](C)CO)C(=O)c2cccc(NC(=O)c3ccc(-c4nccs4)cc3)c2O[C@@H]1CN(C)Cc1ccc(C(=O)Nc2ccccc2N)cc1 | active
CO[C@@H]1CN(C)C(=O)c2cc(NC(=O)C3CC3)ccc2OC[C@@H](C)N(C(=O)Cc2ccccn2)C[C@H]1C | inactive
C[C@H](CO)N1C[C@H](C)[C@H](CN(C)Cc2ccc(C(=O)Nc3ccccc3N)cc2)Oc2ccc(NC(=O)Nc3ccc4c(c3)OCO4)cc2CC1=O | inactive
C[C@H]1CN([C@@H](C)CO)C(=O)c2cc(NC(=O)Cn3cnnn3)ccc2O[C@@H]1CN(C)S(=O)(=O)c1ccc(Cl)cc1 | inactive
COc1ccc(NC(=O)N(C)C[C@H]2OCCCC[C@@H](C)Oc3ccc(NC(=O)Nc4ccc(C(F)(F)F)cc4)cc3C(=O)N([C@H](C)CO)C[C@H]2C)cc1 | active
CCCCN1CNC(=S)NC1 | active
Cc1ccc(S(=O)(=O)N(C)C[C@H]2Oc3ccc(NS(=O)(=O)c4cccs4)cc3C(=O)N([C@@H](C)CO)C[C@@H]2C)cc1 | inactive
C[C@H](CO)N1C[C@H](C)[C@H](CN(C)S(=O)(=O)c2cn(C)cn2)Oc2ccc(NC(=O)Cc3cn(C)c4ccccc34)cc2CC1=O | inactive
CO[C@H]1CN(C)C(=O)c2cc(NC(=O)Nc3cccc(Cl)c3)ccc2OC[C@H](C)N(C(=O)Nc2c(C)noc2C)C[C@@H]1C | inactive
COCC(=O)Nc1ccc2c(c1)[C@@H]1C[C@H](CC(=O)N3CCOCC3)O[C@H](CO)[C@@H]1O2 | inactive

SMILES | cytotoxicity call
COc1ccc(NC(=O)N(C)C[C@H]2OCCCC[C@@H](C)Oc3ccc(NS(=O)(=O)c4c(C)noc4C)cc3C(=O)N([C@@H](C)CO)C[C@H]2C)cc1 | inactive
COCC#Cc1cnc2c(c1)C(=O)N([C@@H](C)CO)C[C@H](C)[C@H](CN(C)C(=O)c1cnccn1)O2 | inactive
C=CC[C@H](CC(=O)N[C@@H](CO)Cc1ccccc1)C(=O)N[C@@H](COC(=O)[C@@H](CC=C)Cc1ccc(F)cc1)Cc1c[nH]c2ccccc12 | inactive
C[C@@H]1CN([C@H](C)CO)C(=O)c2cccc(NC(=O)C3CCOCC3)c2O[C@@H]1CN(C)S(=O)(=O)c1ccc(Cl)cc1 | inactive
CN(C)CCC=C1c2ccccc2COc2ccc(CC(=O)O)cc21.Cl | inactive
C[C@@H]1CN([C@H](C)CO)C(=O)Cc2cc(NC(=O)Cc3ccccc3)ccc2O[C@@H]1CN(C)S(=O)(=O)c1ccc(F)cc1 | inactive
O=C1c2ccccc2[C@@]2(Cc3ccccc3N(Cc3ccccc3)C2=O)[C@H](c2ccc(CO)cc2)N1Cc1ccccc1C(F)(F)F | inactive
COc1cccc(OC[C@@H](O)CN(CCO)CCO)c1 | inactive
C[C@@H]1CN([C@H](C)CO)C(=O)Cc2cc(NC(=O)Cn3cnnn3)ccc2O[C@H]1CN(C)Cc1ccc2c(c1)OCO2 | inactive
COc1ccc2c3c(n(c2c1)C)[C@H](CO)N(C[C@]13CN(Cc2ccncc2)C1)C(=O)CN1CCOCC1 | inactive
C[C@@H]1CCCCO[C@H](CN(C)C(=O)Nc2cccc3ccccc23)[C@@H](C)CN([C@@H](C)CO)C(=O)c2cc(NC(=O)c3ccncc3)ccc2O1 | active
C[C@H](CO)N1C[C@H](C)[C@H](CN(C)S(C)(=O)=O)Oc2ccc(NC(=O)Cn3cnnn3)cc2CC1=O | inactive
C[C@@H]1CN([C@H](C)CO)C(=O)Cc2cc(NS(C)(=O)=O)ccc2O[C@@H]1CN(C)C(=O)Nc1ccc(C(F)(F)F)cc1 | inactive
CCSC1=C(C#N)C(=O)N[C@@H](CO)S1 | inactive
C[C@@H]1CN([C@@H](C)CO)C(=O)c2cc(NC(=O)CCCCCC(=O)Nc3ccccc3N)ccc2O[C@H]1CN(C)Cc1ccc(C(F)(F)F)cc1 | inactive
C[C@H](CO)N1C[C@H](C)[C@@H](CN(C)Cc2ccc(C(=O)Nc3ccccc3N)cc2)Oc2c(NC(=O)Nc3ccccc3)cccc2C1=O | inactive
Cc1ccc(S(=O)(=O)N(C)C[C@@H]2Oc3ccc(NS(=O)(=O)c4c(C)noc4C)cc3CC(=O)N([C@@H](C)CO)C[C@H]2C)cc1 | inactive
C[C@@H]1CN([C@@H](C)CO)S(=O)(=O)c2ccc(-c3cncnc3)cc2O[C@H]1CN(C)C(=O)NC1CCCC1 | inactive
C[C@@H]1CN([C@@H](C)CO)C(=O)c2cccc(NC(=O)Nc3ccc(F)cc3)c2O[C@H]1CN(C)CC1CCCCC1 | inactive
